An excerpt weighted towards active compounds, which were near 2.3% of everything screened.
CHO-K1 Ca ag = counter-screen for M1 agonists: effect in parental CHO-K1 cells | Fluo-8 calcium fluorescence; scaled to maximal ATP response, vehicle zero | activation, % at 3 µM | actives 0.48% (n = 360,000); in the data active = activation above about 15%;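 note: untransfected CHO-K1 host cells lacking M1 receptor as counterscreen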
CHO-K1 Ca antag = counter-screen for M1 antagonists: effect in parental CHO-K1 cells; ATP-induced calcium, Fluo-8 fluorescence; AID 602250; inhibition, % at 3 µM; actives 0.6% (n = 360,000);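 active = inhibition above a per-plate cutoff, the plate's mean sample inhibition plus 3 SD, cut at about 24% in these data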;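 note: 0% = DMSO plus EC80 ATP and 100% = DMSO alone without ATP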
M1 antag = human M1 muscarinic receptor antagonists, primary screen, CHO-K1 cells, Fluo-8 calcium fluorescence, 1536-well; Muscarinic acetylcholine receptor M1 (Homo sapiens), P11229; CHO-K1 hM1, ACh EC80 antagonist; inhibition, % at 3 µM; actives 1.3% (n = 360,000); AID 588852, 2011;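 active = percent inhibition above its own plate's cutoff, namely the mean of that plate's compound wells plus 3 SD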;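 note: peak over basal fluorescence ratio during 140 s after agonist addition; 0% = ACh EC80 plus DMSO and 100% = DMSO alone without agonist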
Target sequence (P11229 whole entry, looked up): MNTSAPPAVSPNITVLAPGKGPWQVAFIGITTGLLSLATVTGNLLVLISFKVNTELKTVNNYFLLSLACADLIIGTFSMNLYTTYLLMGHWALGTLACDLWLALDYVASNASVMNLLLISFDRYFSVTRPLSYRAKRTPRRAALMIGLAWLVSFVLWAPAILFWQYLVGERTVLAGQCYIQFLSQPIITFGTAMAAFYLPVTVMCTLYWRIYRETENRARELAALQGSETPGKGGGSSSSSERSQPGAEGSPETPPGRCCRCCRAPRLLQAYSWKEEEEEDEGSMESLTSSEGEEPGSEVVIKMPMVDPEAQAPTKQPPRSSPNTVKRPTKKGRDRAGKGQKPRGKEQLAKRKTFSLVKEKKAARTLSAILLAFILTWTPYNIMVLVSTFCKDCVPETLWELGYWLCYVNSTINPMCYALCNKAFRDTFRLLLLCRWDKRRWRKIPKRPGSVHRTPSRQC
CHRM1 PAM = human M1 muscarinic receptor positive allosteric modulators, primary screen, CHO-K1 cells, Fluo-8 calcium fluorescence, 1536-well; AID 588819, 2011; CHO-K1 hM1, ACh EC20; 0% = ACh EC20, 100% = maximal ACh; Muscarinic acetylcholine receptor M1 (Homo sapiens), P11229; actives 0.088% (n = 360,000); activation, % at 3 µM; in the data active = activation above about 19%, passing the limit was not always enough
CHO-K1 Ca PAM = nonselective calcium activators in parental CHO-K1 cells, primary screen, counter-screen for M1 PAM project, cell-based, Fluo-8 calcium fluorescence, full deck, 1536-well; ATP EC20; 0% at ATP EC20, 100% at ATP max; activation, % at 3 µM; actives 0.02% (n = 360,000); AID 602247, 2012;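 active = activation above the run cutoff, the mean activation of all test compounds plus 3 SD, cut at about 40% in these data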;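 note: peak over basal fluorescence ratio in a 140 s read after ATP addition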
CHRM1 agonist = human M1 muscarinic receptor agonists, primary screen, Fluo-8 calcium fluorescence, CHO-K1 cells, HTS. actives 0.33% (n = 360,000). activation, % at 3 µM. Muscarinic acetylcholine receptor M1 (Homo sapiens), P11229. CHO-K1 hM1, agonist mode; 0% DMSO, 100% acetylcholine EC100;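 active = activation above the run's mean compound activation plus 3 SD, cut at about 16% in these data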;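 note: peak over basal fluorescence ratio within a 140 s kinetic read after compound addition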
Numbers without * were called inactive; . = not tested or not shown.

SMILES | CHO-K1 Ca ag | CHO-K1 Ca antag | M1 antag | CHRM1 PAM | CHO-K1 Ca PAM | CHRM1 agonist
Cc1c2cnn(CC(=O)NCCCN3CCCCC3)c(=O)c2c(C)n1Cc1ccccc1 | 0 | 2 | 7 | -7 | 1 | -12
COc1ccc(OCCNC(=O)c2ccc3nc(C)c(N(C)C(=O)CCc4ccccc4)n3c2)cc1 | 4 | 11 | 1 | -3 | 8 | -4
Cc1csc2c(=O)sc(NC(=O)c3cccs3)nc12 | 1 | -10 | -5 | 3 | 18 | 0
OC[C@@H]1CN(Cc2ccccc2)C[C@H](n2cnc3c(NC4CC4)ncnc32)O1 | 0 | -3 | -25 | 14 | 2 | 2
COCCNC(=O)CN1C(=O)CSc2ccc(S(=O)(=O)N3CCOCC3)cc21 | 0 | -7 | -4 | 2 | 23 | -3
O=C1/C(=C/c2cccnc2)Sc2ccccc21 | 1 | -8 | -4 | 25* | 21 | 9
O=C(OCc1ccccc1)N1CCN(C(c2ccnc3ccccc23)c2nnnn2-c2ccc3c(c2)OCCO3)CC1 (centres undefined) | 1 | -11 | . | . | 2 | .
Cc1ccccc1S(=O)(=O)N(C)C[C@H]1OCc2cn(nn2)CCCC(=O)N([C@H](C)CO)C[C@@H]1C | 1 | 7 | 0 | 3 | 12 | -6
COc1cccc(NC2=NCCCCC2)c1 | 2 | -11 | -9 | 6 | 10 | -11
COc1cc(S(=O)(=O)N2CCN(C(=O)c3ccco3)CC2)c(OC)cc1C | 1 | -7 | 78* | 7 | 17 | 0
COc1ccc(CCN(C)C(=O)Cc2ccc(-c3ccccc3)cc2)cc1OC | 12 | 24* | 10 | -6 | -26 | 2
COc1ccc(C(C(=O)NC2CCCC2)N(C(=O)c2ccoc2C)c2ccc(C)c(C)c2)cc1 (centres undefined) | -1 | 25* | 8 | -6 | -14 | -10
COc1ccc(Cc2noc(CN3CCN(c4ccc(Cl)cn4)CC3)n2)cc1OC | 22* | 4 | 3 | 1 | 0 | -4
COc1cc(/C=N/NC(=O)c2cccc(S(=O)(=O)N3CCCC3)c2)cc(OC)c1O | 1 | 5 | -17 | 12 | -22 | -5
CN(C)C(CNC(=O)c1cc(S(=O)(=O)N2CCOCC2)ccc1Cl)c1cccs1 (centres undefined) | 1 | 4 | 18 | -12 | -2 | -8
Clc1cccc(CNc2ccn3nc(-c4ccco4)cc3n2)c1 | -1 | 26* | -16 | 16 | -13 | 1
Cc1ccc2c(c1)[C@H]1[C@H](CO2)[C@H](c2ccccc2)[C@]2(C)C(=O)Nc3cc(F)c(F)cc3C(=O)N12 | 0 | -2 | 41* | -31 | -17 | -9
CCOC(=O)/C(=C/C=C1\Sc2ccccc2N1CC)C(C)=O | 18* | 28* | 21 | -16 | -17 | 19*
Cc1cc(C)c(S(N)(=O)=O)c(C)c1N(C)S(=O)(=O)c1ccc(Cl)cc1 | 1 | 16 | 40* | -13 | -20 | 0
CC(C)(C)NC(=O)C1(C)CCC(=O)N1CCCn1ccnc1 (centres undefined) | 0 | 2 | -9 | 7 | 1 | -3
COc1ccc(CNC(=O)c2cc3c(C)nc4ccccc4c3o2)c(OC)c1 | 8 | 15 | 37* | -19 | 2 | -5
Cc1ccc(-c2csc(=Nc3cccnc3)n2CCCn2ccnc2)cc1C | 8 | 0 | 41* | -26 | 18 | -10
Cc1cn([C@H]2C[C@H](O)[C@@H](CCC(=O)NCCc3ccc4ccccc4c3)O2)c(=O)[nH]c1=O | 0 | -13 | -21 | 2 | 6 | -3
CSc1nc(Oc2ccc(F)cc2F)cc(C(F)(F)F)n1 | 0 | 26* | -12 | 17 | 0 | 2
CC(C)n1nnnc1C1c2ccccc2C(=O)N1Cc1ccccc1 (centres undefined) | 1 | -17 | . | . | 11 | .
CCCC[C@@H]1C=C(C(=O)O)[C@H](c2ccc(Cl)c(Cl)c2)N1S(=O)(=O)c1ccc(C)cc1 | 0 | -4 | -5 | 3 | 7 | -6
COC(=O)c1cccc(C(=O)N2CCC(CO)(Cc3ccccc3Cl)CC2)c1 | 7 | -8 | 1 | -1 | 10 | 3
O=C(Nc1ccccc1)NC1CCCCCCC1 | 2 | 11 | -6 | 6 | 5 | -3
